High-throughput results: PubChem, National Center for Advancing Translational Sciences (NCATS)
PKM2 activator = increases activity of human pyruvate kinase M2 | P14618 | purified PKM2, Kinase-Glo ATP luminescence, activation; response scale: 0% is enzyme alone, no compound | Potency, µM (titrated, usually from 57.5 µM), for inactives: at the top dose activation, actives largely listed as activators | 0.34% of 260,000 active | AID 1631; also: potency is read from the fitted curve at half-maximal effect; nearly all actives have a fitted effect of over 55% in size
Target sequence (P14618 whole entry, looked up): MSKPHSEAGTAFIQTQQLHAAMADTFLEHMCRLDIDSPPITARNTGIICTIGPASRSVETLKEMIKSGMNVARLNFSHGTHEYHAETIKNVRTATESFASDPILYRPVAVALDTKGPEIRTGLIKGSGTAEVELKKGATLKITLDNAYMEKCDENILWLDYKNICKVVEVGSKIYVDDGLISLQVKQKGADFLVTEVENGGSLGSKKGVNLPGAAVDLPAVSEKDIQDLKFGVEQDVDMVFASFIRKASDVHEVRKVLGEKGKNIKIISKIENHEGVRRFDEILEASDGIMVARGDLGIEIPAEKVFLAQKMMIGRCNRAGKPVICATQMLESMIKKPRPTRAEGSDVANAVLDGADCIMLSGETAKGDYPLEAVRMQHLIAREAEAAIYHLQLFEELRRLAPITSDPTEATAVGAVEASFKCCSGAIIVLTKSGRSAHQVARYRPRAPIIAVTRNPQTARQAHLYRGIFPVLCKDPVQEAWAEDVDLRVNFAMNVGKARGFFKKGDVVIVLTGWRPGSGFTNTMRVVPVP
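hPK-M2, >95% pure; 0.1 mM ADP / 0.5 mM PEP final; imidazole pH7.2 buffer w/ 7 mM MgCl2, 50 mM KCl; 1 h RT; Kinase-Glo lum. Intermediate enzyme activity for dual inhibitor/activator qHTS.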
Six1-Eya2 inh = Six1/Eya2 interaction inhibition. activity change, % (test concentration not listed). AlphaScreen GST-Six1/His-Eya2 binding, biochemical; hits give low values. 0.56% of 360,000 active. Q15475+O00167; in the data active = activity change below about -65%; inconclusive = mostly about -30% to -63%
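GST-Six1 + His-Eya2 (5X stock: 250/500 nM); Tris pH 8.0, 300 mM NaCl, 0.05% BSA, 0.02% Tween 20; GSH donor/Ni acceptor beads; 1 h 37 °C dark; AlphaScreen readout.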
Gal4-VP16 FLuc = counter-screen for ROR gamma inhibitors: Gal4-VP16 reporter; Drosophila S2 Gal4-VP16 UAS-luciferase, luminescence, 20 h; Potency, µM (series often up to 53.6 µM), without a hit: at the top dose activity, negative = inhibition, hits mostly inhibitors; 3.5% of 310,000 active;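 also: Gal4-VP16 expression switched on by copper sulfate through the metallothionein promoter; potency is read from the fitted curve at half-maximal effect; nearly all actives have a fitted effect of over 50% in size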
RORgamma inh = ROR gamma (mouse) transcription inhibition | P51450 | Drosophila S2 Gal4-RORgamma UAS-luciferase reporter, 20 h | Potency, µM (titrated, usually from 53.6 µM), for inactives: at the top dose activity change, negative = inhibition, most hits filed as inhibitors | 5.4% of 310,000 active | AID 2551; also: potency is read from the fitted curve at half-maximal effect; nearly all actives have a fitted effect of over 60% in size
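Using a luciferase readout, inhibitors were identified by reduced reporter activity in Drosophila cells coexpressing a copper-inducible Gal4–ROR gamma fusion and UAS-driven Photinus luciferase, incubated 20 hr after 700 uM copper sulfate.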
CtBP-E1A blk = CtBP/E1A binding inhibition; activity change, % (concentration not given with the values); AlphaScreen GST-E1A/His-CtBP binding, 1536-well; hits give low values; 0.49% of 340,000 active; in the data active = activity change below about -65%; inconclusive = mostly about -30% to -63%
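AlphaScreen with 125 nM GST-E1A and 125 nM His-CtBP (5X stocks) in Tris pH 8.0, 300 mM NaCl, BSA, Tween 20, TCEP. Compounds preincubated 2 h at 37 deg C, then glutathione donor/nickel acceptor beads added for 1 h at 37 deg C in dark.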
Active calls of the source: *; u = inconclusive; x = not tested or not shown; [ ] = remark or other dose. In the library only some 5.6% were active in any assay of this set; here they are far more common. Unless noted, calls follow the shape of the dose curve; as a rule, active = well fitted curve in the direction sought with a large enough effect; inconclusive = small, poorly fitted or top-dose-only effect, or another doubt; inactive = no such curve, though single readings can be large; an effect the other way counts as inactive or inconclusive. % is scaled to controls: 0 for no effect and ±100 for the full control effect.

SMILES | PKM2 activator | Six1-Eya2 inh | Gal4-VP16 FLuc | RORgamma inh | CtBP-E1A blk
COc1cc(/C=C2\NC(=S)N(C)C2=O)ccc1OCc1cccc(F)c1 | x | 6 | u | u | x
Cc1cc(NC(=O)Cn2nc(C)c([N+](=O)[O-])c2C)no1 | 1% | 10 | 4% | 0% | 1
O=C(N/N=C/c1ccoc1)c1cccc([N+](=O)[O-])c1 | -9% | 1 | u | 11µM* | 0
COc1cc(/C=N/N(C)C2=NS(=O)(=O)c3ccccc32)cc(OC)c1OC | x | -83* | -10% | 4% | -92*
CO/N=C\CC(=O)Nc1ccc(Cl)cc1Cl | -1% | -1 | -10% | -1% | 0
Cc1cccc([C@@H]2CN(C)CCc3c2cc(O)c(O)c3Cl)c1 | x | x | -11% | -28% | x
O=c1cc(-c2ccccc2)nc2cc(-c3ccc(Br)cc3)[nH]n12 | x | 2 | -22% | -7% | -2
COc1ccccc1NC(=S)NC1CC2CCC1C2 (stereo unspecified) | 2% | -6 | 16µM* | 2.2µM* | -16
Cc1ccccc1NC(=S)NCc1cccn1C | -5% | -11 | u | u | -4
O=C(CCNC(=O)c1ccccc1Cl)Nc1nnc(C2CC2)s1 | -3% | -5 | 3% | 17% | 9
OCCNCc1ccc(OCc2ccc(Cl)cc2Cl)cc1 | -2% | 8 | -2%[10 µM] | 13µM* | -20
C/C(=N\NC(=S)NCc1ccccc1)c1ccc2ccccc2c1OC(F)F | 4% | -19 | 2.2µM* | 2.2µM* | -12
CCN(CC)c1ccc(/C=N/NC(=S)NCc2ccco2)cc1 | 5% | -29 | 3.2µM* | 1.8µM* | u
Cc1nc(=S)c2ccccc2[nH]1 | -11% | -5 | u | 10µM* | 3
CCc1ccc(Nc2n[n+](-c3ccccc3)c(-c3ccc(N(CC)CC)cc3)s2)cc1 | -2% | -17 | 13µM* | u | -13
Oc1cccc2ccc(/C=C/c3ccccc3Br)nc12 | x | -4 | 3.2µM* | 4µM* | 11
CC1S/C(=N/N=C/c2ccco2)NC1=O (stereo unspecified) | -1% | 4 | u | 11µM* | -9
CCCC(=O)NC(=S)Nc1ccccc1F | 0% | 13 | u | 4µM* | 6
CC(=O)c1c(C)[nH]c(C(=O)Nc2nc(C)cs2)c1C | 0% | -14 | 10µM* | 4.5µM* | -2
COc1cccc(C(=O)NNC(=S)NC2CCCCC2)c1 | -6% | -2 | u | u | -2
N#Cc1nc(NCCO)nc(Nc2ccccc2)n1 | x | x | -10% | x | x
CCCc1cc2c(=O)c(-c3cscn3)c(C(=O)OCC)oc2cc1O | -4% | 3 | -25% | u | 4
CCOC(=O)C1=CCN(S(=O)(=O)c2ccccc2F)C1c1cccc(Cl)c1 (stereo unspecified) | x | 6 | x | x | 9
CC(=O)Oc1ccccc1N(C(C)=O)S(=O)(=O)c1ccc2ccccc2c1 | 0% | 0 | -4% | u | -7
Cc1c(C#N)c(O)[nH]c(=O)c1N=Nc1ccc(Br)cc1C(=O)O | x | -71* | u | -30% | -89*
SMILES | PKM2 activator | Six1-Eya2 inh | Gal4-VP16 FLuc | RORgamma inh | CtBP-E1A blk
Cc1ccc(O)c(C(=O)CC(=O)c2ccc(Cl)cc2)c1 | x | -16 | 5µM* | 3.5µM* | -18
CC(=O)Nc1ccc(NC2=C/C(=N/S(=O)(=O)c3cccs3)c3ccccc3C2=O)cc1 | -33% | 0 | 5µM* | 7.1µM* | -29
CSCC[C@H](NC(=O)[C@H](CC(C)C)NC(=O)[C@H](Cc1c[nH]c2ccccc12)NC(=O)[C@H](CCC(N)=O)NC(=O)[C@@H](NC(=O)[C@H](Cc1ccccc1)NC(=O)[C@H](CC(=O)O)NC(=O)[C@H](CCC(N)=O)NC(=O)[C@H](C)NC(=O)[C@H](CCCNC(=N)N)NC(=O)[C@H](CCCNC(=N)N)NC(=O)[C@H](CO)NC(=O)[C@H](CC(=O)O)NC(=O)[C@H](CC(C)C)NC(=O)[C@H](Cc1ccc(O)cc1)NC(=O)[C@H](CCCCN)NC(=O)[C@H](CO)NC(=O)[C@H](Cc1ccc(O)cc1)NC(=O)[C@H](CC(=O)O)NC(=O)[C@H](CO)NC(=O)[C@@H](NC(=O)[C@H](Cc1ccccc1)NC(=O)[C@@H](NC(=O)CNC(=O)[C@H](CCC(N)=O)NC(=O)[C@H](CO)NC(=O)[C@@H](N)Cc1cnc[nH]1)[C@@H](C)O)[C@@H](C)O)C(C)C)C(=O)N[C@@H](CC(N)=O)C(=O)N[C@H](C(=O)O)[C@@H](C)O | x | x | -7% | -20% | x
O=C1N/C(=N\c2ccccn2)SC1Cc1ccccc1Cl (stereo unspecified) | 0% | -2 | 1µM* | 0.71µM* | x
O=C(CNc1ccc2c(c1)OCO2)N/N=C\c1cn(Cc2ccccc2)c2ccccc12 | 2% | -30 | u | 13µM* | 5
COc1ccc(S(=O)(=O)N(C)C[C@H]2Oc3c(NC(=O)Nc4c(C)noc4C)cccc3C(=O)N([C@@H](C)CO)C[C@H]2C)cc1 | x | 1 | x | x | 7
Cc1ccc(NC2=C(N3CCCCC3)C(=O)c3ccccc3C2=O)cc1 | 3% | u | u | -39% | 6
COc1ccc(C(=O)N=c2nc3ccccn3s2)cc1 | -76% | 0 | 4µM* | 2.2µM* | 0
CCCCn1c(N)c(N(CC(C)C)C(=O)COc2cc(C)ccc2Cl)c(=O)[nH]c1=O | x | 6 | x | x | -3
Cc1cccc(C)c1Nc1nc2ccccc2o1 | -13% | -1 | u | 16µM* | 0
Cc1scc(C(=O)N/N=C/c2ccc(Cl)s2)c1C | 0% | -6 | 13µM* | 14µM* | 2
COc1ccc(CCn2c(=N)c(C(=O)NCc3ccco3)cc3c(=O)n4ccccc4nc32)cc1OC | x | -74* | x | x | x
Cc1cc(=O)n2c3ccccc3n(CC(O)CN3CCCC3)c2c1C#N (stereo unspecified) | 12% | 0 | -9% | -28% | 6
COC(=O)C1=C(C(=O)OC)[C@@H]2N(Cc3ccccc3)c3ccccc3[C@@]23C[C@@H](C(=O)OC)N(S(=O)(=O)c2ccc4c(c2)OCCN4C)C3=N1 | -11%[11.5 µM] | x | x | x | x
CC(=C/c1ccccc1)/C=N/NC(=O)c1cnccn1 | -7% | 4 | u | u | -1
CCCCCCNC(=O)CC(c1ccccc1)c1cc(Br)ccc1O (stereo unspecified) | -12% | -8 | 10µM* | 2.8µM* | -1
O=C(COC(=O)c1ccc2c(c1[N+](=O)[O-])C(=O)c1ccccc1C2=O)NC1CC1 | 1% | u | 18µM* | u | u
Cc1ccc(OCC(=O)Nc2ccncc2)c(C)c1 | 2% | 0 | 16µM* | 4% | 4
Fc1cccc(NC(=S)Nc2ccc(Br)cc2)c1 | -4% | 7 | u | u | -3
COc1ccc(C(=O)N/N=C/c2c(CO)cnc(C)c2O)cc1 | -10% | u | 8% | u | x
COc1cccc2sc(Nc3nc(-c4ccncc4)cs3)nc12 | 0% | u | -14% | 13µM* | u
Cc1ccc(-c2nn3c(-c4ccccc4)nnc3o2)cc1 | x | 8 | x | x | -11
CCCOc1ccc(-c2c(C(=O)N/N=C/c3ccsc3)nnn2-c2nonc2N)cc1 | x | 0 | u | 7.9µM* | x
Cc1ccc(OCC(=O)N/N=C\c2cn(C)c3ccccc23)c([N+](=O)[O-])c1 | 0% | -6 | u | 11µM* | 0
Cc1cc(Cl)ccc1OCC(=O)OCC(=O)N1CCC(C(N)=O)CC1 | x | -1 | x | x | 2
Cc1cccc(C(=O)NNC(=O)c2ccc(Cl)cc2)c1O | -6% | -4 | -66% | u | -1
Oc1cc2c(cc1O)[C@H]1c3ccc(O)c(O)c3OC[C@@]1(O)C2 | x | -7 | -3% | u | -19
COc1ccc(S(=O)(=O)/N=C2\C=C(Nc3ccc(O)cc3)C(=O)c3ccccc32)cc1 | -28% | u | 5.6µM* | 10µM* | -88*
Cn1c(SCC(=O)N/N=C/c2cc([N+](=O)[O-])ccc2O)nnc1-c1ccccc1 | -6% | u | -11% | -26% | u
